Experimental findings from PubChem BioAssay (NCATS) are described below.

Test [1] is described as follows: AP1 Signaling Pathway (AID 357; active = well fitted curve in either direction with a large enough effect, not every such curve was filed as active; note: % is set by controls: 0 for no effect and ±100 for the full control effect). As to conditions: ME-180 AP-1-bla reporter, EGF-induced, beta-lactamase ratio, 5 h; at 7.69 µM (top of the series) unless noted. A digest of the protocol: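 AP-1-bla ME-180 cells with beta-lactamase reporter under AP-1 response element, stimulated with EC50 EGF; compounds titrated, 5 hours at 37 degrees Celsius. CCF4 read at 460/530 nm ratio; positive and negative modulators judged by AC50.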

Test [2] concerns the target Cytochrome P450 1A2 (Homo sapiens) (UniProt P05177). Nature of the test: p450-cyp1a2 (AID 410; calls by dose curve; note: potency is the fitted concentration of half-maximal effect;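 for activity change, negative = inhibition: -100% = full effect of reference inhibitor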). A digest of the protocol: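 20nM CYP1A2 with 100uM Luciferin-ME (at Km) in 100mM KPO4; compound preincubated 10 min, NADPH regeneration added, 60 min at room temperature. Luciferin quantified by luminescence after detection reagent; normalized to 57 uM furafylline.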
A short description of test [3]: NFAT Signaling Pathway (AID 444; active = well fitted curve in either direction with a large enough effect, not every such curve was filed as active;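 note: carbachol stimulus at about its EC50 of 1 µM final; % is set by controls: 0 for no effect and ±100 for the full control effect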). As to conditions: Jurkat NFAT-bla M1, carbachol, beta-lactamase ratio, 5 h; at 7.69 µM (top of the series) unless noted. Put shortly: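 Read-out: CCF4 FRET ratio (460 nm/530 nm) after 1 h RT dye loading, used for %activity and AC50 from titration series. Cells: Jurkat NFAT-β-lactamase/M1 line, treated with compound plus 1 uM carbachol for 5 h, 37 °C.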

A short description of test [4]: Stat Signaling Pathway (AID 446; active = well fitted curve in either direction with a large enough effect, not every such curve was filed as active;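 note: ME-180 cervical cancer cells given 40 pM IL-6 alongside compound; SIE-controlled beta-lactamase reporter measured as 460/530 nm FRET emission ratio; % is set by controls: 0 for no effect and ±100 for the full control effect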). As to conditions: ME-180 SIE beta-lactamase reporter, IL-6 stimulated, 5 h; at 7.69 µM (top of the series) unless noted. Put shortly:
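Reporter line: ME-180 cervical carcinoma, SIE-beta-lactamase. Treatment: compound with 40 pM IL-6, 5 hrs, 37 C, in low-serum OPTI-MEM with 10 mM HEPES pH 7.3. Detection: 460/530 nm fluorescence.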

Test [5] deals with Glucocorticoid receptor (Homo sapiens) (UniProt P04150). Nature of the test: GR-GFP Redistribution (AID 450;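 active = compounds whose dose series gives a full or clear partial fitted curve of increased nuclear translocation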; note: potency is the fitted concentration of half-maximal effect). As to conditions: U2OS GR-GFP nuclear translocation, laser cytometry, 2 h.
Glucocorticoid receptor (Homo sapiens), sequence (P04150 whole entry, looked up, the tested form may be a part): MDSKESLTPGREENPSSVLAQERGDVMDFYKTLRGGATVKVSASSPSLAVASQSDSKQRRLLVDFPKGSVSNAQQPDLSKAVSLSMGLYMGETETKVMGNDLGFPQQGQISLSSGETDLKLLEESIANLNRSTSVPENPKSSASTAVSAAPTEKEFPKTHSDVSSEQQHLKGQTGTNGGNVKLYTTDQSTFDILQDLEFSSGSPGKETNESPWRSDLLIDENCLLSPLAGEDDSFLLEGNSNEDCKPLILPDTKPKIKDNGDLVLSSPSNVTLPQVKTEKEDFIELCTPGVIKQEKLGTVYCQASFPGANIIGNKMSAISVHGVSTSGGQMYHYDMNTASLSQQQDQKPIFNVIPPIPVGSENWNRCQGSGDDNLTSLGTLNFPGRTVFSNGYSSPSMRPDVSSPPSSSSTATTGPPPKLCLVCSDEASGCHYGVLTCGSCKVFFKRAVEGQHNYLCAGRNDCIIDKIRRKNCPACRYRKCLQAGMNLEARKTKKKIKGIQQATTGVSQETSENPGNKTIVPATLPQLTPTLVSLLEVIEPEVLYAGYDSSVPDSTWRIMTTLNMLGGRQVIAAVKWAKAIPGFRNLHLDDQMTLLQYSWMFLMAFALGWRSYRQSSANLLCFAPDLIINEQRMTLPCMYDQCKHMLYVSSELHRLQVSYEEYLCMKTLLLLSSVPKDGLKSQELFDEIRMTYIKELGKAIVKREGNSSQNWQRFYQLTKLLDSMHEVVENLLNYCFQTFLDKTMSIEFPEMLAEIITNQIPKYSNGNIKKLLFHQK
The target is the same in test [6]. Nature of the test: GR-EFC Redistribution (AID 451; calls by dose curve; note: potency is the fitted concentration of half-maximal effect). As to conditions: CHO-K1 GR-EFC translocation, beta-gal luminescence, 2 h. A digest of the protocol: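 Translocation of GR-ED fusion to nuclear EA restores b-gal, read by luminescence after 1 h room-temperature detection. Engineered CHO-K1 biosensor cells, 1,000/well, exposed 2 h at 37 C to titrations up to 46 uM final.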

The target of test [7] is 3',5'-cyclic-AMP phosphodiesterase 4B (Homo sapiens) (UniProt Q07343). In words: qHTS Assay for Inhibitors of PDE-IV (AID 607; active = well fitted activation curve with a large enough effect in the main read-out, with a control signal flat, not every such curve was filed as active; note: % of control where 0% means no effect). Put shortly:
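Cell-based read-out of cAMP via a modified cyclic nucleotide-gated channel and membrane potential dye (535/590 nm) in HEK293 cells expressing PDE4 endogenously. Compounds tested up to 22.9 uM final; 100 uM RO 20-1724 reference.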
A general note: In qHTS, concentration-response curves come from the screen itself.

The target in test [8] is Guanine nucleotide-binding protein G(i) subunit alpha-1 (Homo sapiens) (UniProt P63096). Nature of the test: qHTS Assay for Inhibitors of RGS12 GoLoco Motif Activity (Green Fluorophore) (AID 879).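 Note: 0% = labeled peptide with Gαi1 and full inhibition = labeled peptide alone without protein; negative values mean loss of peptide binding seen as reduced polarization.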 A digest of the protocol: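 Fluorescence polarization assay: 50 nM Gαi1 with 10 nM FITC-labeled RGS12 GoLoco peptide in 10 mM Tris pH 7.5, 150 mM NaCl, 0.1 mM GDP, 0.05% NP40, 10 min at room temperature with compound.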
Guanine nucleotide-binding protein G(i) subunit alpha-1 (Homo sapiens), sequence (P63096 whole entry, looked up): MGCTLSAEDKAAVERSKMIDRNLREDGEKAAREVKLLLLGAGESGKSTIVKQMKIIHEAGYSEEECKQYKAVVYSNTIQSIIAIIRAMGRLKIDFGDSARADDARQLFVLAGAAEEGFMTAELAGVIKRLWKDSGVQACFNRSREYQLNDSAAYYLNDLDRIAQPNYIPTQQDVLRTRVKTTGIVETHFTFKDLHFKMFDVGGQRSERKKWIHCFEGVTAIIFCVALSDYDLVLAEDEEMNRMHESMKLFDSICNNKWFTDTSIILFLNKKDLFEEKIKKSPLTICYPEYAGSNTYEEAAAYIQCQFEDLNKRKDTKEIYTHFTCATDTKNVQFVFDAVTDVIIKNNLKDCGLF

The target in test [9] is Cytochrome P450 3A4 (Homo sapiens) (UniProt P08684). In words: qHTS Assay for Activators of Cytochrome P450 3A4 (AID 885). Note: nearly all actives have a fitted effect of over 65% in size. A digest of the protocol: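 Signal was normalized against complete inhibition by 57 uM ketoconazole. The reaction used 20nM CYP3A4 with 25uM Luciferin-PPXE, 10-min compound preincubation and a 60-min NADPH-supported step at RT.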
The nature of test [10]: qHTS Assay for Identification of Small Molecule Agonists for Thrombopoietin (TPO) Signaling Pathway (AID 917). Note: % is set by controls: 0 for no effect and ±100 for the full control effect. Put shortly: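 Luminescence from a Glycoprotein IIb promoter–driven luciferase reporter served as read-out in murine Ba/F3 cells carrying the human TPO receptor. Cells, deprived of IL-3 overnight, received compounds with 26 pM TPO and were incubated 24 hrs at 37 C.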

The target in test [11] is Pyruvate kinase (Leishmania mexicana) (UniProt Q27686). In words: qHTS Validation Assay for Inhibitors of Leishmania Mexicana Pyruvate Kinase (AID 945).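 Note: 0% = DMSO only neutral control wells.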 A digest of the protocol:
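Eight-point qHTS titrations; enzyme 0.2 nM LmPYK (E451W mutant); substrates 0.5 mM PEP, 0.1 mM ADP; 7 mM MgCl2; 1 h room temperature; PKLight luminescence normalized to neutral control.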

For test [12], the target named is Pyruvate kinase PKM (Homo sapiens) (UniProt P14618). Nature of the test: qHTS Assay for Activators of Human Muscle Pyruvate Kinase (AID 954; active = well fitted curve in the direction sought with a large enough effect, not every such curve was filed as active;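 note: 0% = uninhibited enzyme and -100% = no enzyme or full thiadiazolimine inhibition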). Put shortly: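 Human PKM2 activity is measured as ATP generation, detected by luciferase-coupled luminescence. The enzyme (0.1 nM) acts on 0.5 mM PEP and 0.1 mM ADP for 1 h at ambient temperature; data are normalized to uninhibited and full-inhibition wells.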
Pyruvate kinase PKM (Homo sapiens), sequence (P14618 whole entry, looked up): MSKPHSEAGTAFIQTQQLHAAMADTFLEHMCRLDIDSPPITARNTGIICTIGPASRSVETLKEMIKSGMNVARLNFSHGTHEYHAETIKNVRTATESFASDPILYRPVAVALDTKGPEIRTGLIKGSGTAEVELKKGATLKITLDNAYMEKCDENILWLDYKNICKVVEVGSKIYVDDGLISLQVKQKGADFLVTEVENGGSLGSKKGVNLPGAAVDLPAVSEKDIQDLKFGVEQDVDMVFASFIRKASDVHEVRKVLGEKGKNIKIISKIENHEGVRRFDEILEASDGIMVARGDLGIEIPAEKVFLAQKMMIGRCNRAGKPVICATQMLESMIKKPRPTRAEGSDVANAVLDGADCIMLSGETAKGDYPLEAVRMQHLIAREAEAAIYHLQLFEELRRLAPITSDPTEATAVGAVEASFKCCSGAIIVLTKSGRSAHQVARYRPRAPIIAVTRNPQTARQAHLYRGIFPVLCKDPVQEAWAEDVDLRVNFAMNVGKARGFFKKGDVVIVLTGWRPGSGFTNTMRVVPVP

Test [13] addresses Alpha-galactosidase (Coffea arabica) (UniProt Q42656). Nature of the test: Counterscreen for Glucocerebrosidase Inhibitors: qHTS Assay for Coffee Bean alpha-Galactosidase at pH 4.5 (AID 957).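 Note: plate controls were enzyme alone for no effect and no enzyme for full effect.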 Put shortly:
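Coffee bean enzyme (2 nM) with 80 uM 4-methylumbelliferyl alpha-D-galactopyranoside in 50 mM citric acid, 0.005% Tween-20, pH 4.5, 20 min at room temperature; compounds 0.7 nM–77 uM. Stopped at pH 10, fluorescence 365/440 nm; AC50 from Hill fits.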
Background: The purpose of a counterscreen is to sort out artefacts and off-target activity.

The target in test [14] is Alpha-galactosidase A (Homo sapiens) (UniProt P06280). Nature of the test: Counterscreen for Glucocerebrosidase Inhibitors: qHTS Assay for Human alpha-Galactosidase at pH 4.5 (AID 992). Note: 0% is about no effect. A digest of the protocol:
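Quantitative HTS: compounds tested from 0.7 nM up to 77 uM against 2 nM enzyme with 80 uM 4-MU alpha-D-galactopyranoside. The 20 min room-temperature reaction is stopped with 1M NaOH/1M glycine, pH 10.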

The target in test [15] is alpha-glucosidase (Oryza sativa, rice) (UniProt Q653V4). Nature of the test: Counterscreen for Glucocerebrosidase Inhibitors: qHTS Assay for Rice alpha-Glucosidase at pH 5.0 (AID 997).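 Note: 0% = full activity with enzyme and -100% = basal without enzyme.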 Put shortly:
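Rice alpha-glucosidase (4 nM final) with 400 uM 4-methylumbelliferyl-alpha-D-glucopyranoside in citrate buffer pH 5.0, 20 min at room temperature, stopped at pH 10; fluorescence 365/440 nm, compounds 0.7 nM–77 uM, AC50 from Hill fits.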

In test [16] the target is Alpha-galactosidase (Coffea arabica) (UniProt Q42656). In words: Counterscreen for Glucocerebrosidase Inhibitors: qHTS Assay for Coffee Bean alpha-Galactosidase at pH 5.9 (AID 998).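 Note: plate controls were uninhibited enzyme for no effect and no-enzyme basal signal for full effect.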 A digest of the protocol: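 Compounds were titrated from 0.7 nM to 77 uM against green coffee bean alpha-galactosidase (2 nM) using 80 uM fluorogenic 4-methylumbelliferyl substrate. After 20 min at room temperature, reactions were stopped at pH 10 and read by fluorescence.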
Alpha-galactosidase (Coffea arabica), sequence (Q42656 whole entry, looked up): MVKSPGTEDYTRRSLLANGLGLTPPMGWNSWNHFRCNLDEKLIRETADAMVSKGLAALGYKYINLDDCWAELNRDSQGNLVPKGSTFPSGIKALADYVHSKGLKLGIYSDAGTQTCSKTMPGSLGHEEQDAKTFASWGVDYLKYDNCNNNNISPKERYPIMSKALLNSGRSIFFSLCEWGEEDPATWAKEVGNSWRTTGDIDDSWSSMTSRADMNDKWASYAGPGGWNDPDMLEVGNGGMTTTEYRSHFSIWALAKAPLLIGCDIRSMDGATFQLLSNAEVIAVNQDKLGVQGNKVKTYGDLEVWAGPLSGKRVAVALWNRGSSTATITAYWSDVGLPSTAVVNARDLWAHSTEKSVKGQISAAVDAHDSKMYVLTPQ

Test [17] has as its target Mitogen-activated protein kinase 10 (Mus musculus) (UniProt Q61831). Nature of the test: JNK3 AlphaScreen Assay (AID 530; active = well fitted curve in either direction with a large enough effect, not every such curve was filed as active). Put shortly: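 Compound titrations were preincubated 15 minutes at room temperature with substrate, antibody and pre-activated JNK3-containing HepG2 lysate. Reactions were started with 10 uM ATP and stopped with EDTA-containing bead buffer for AlphaScreen detection.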
On the technique in general: In Alpha technology, singlet oxygen from a donor bead excites a nearby acceptor bead.

The target of test [18] is Muscarinic acetylcholine receptor M1 (Rattus norvegicus) (UniProt P08482). In words: qHTS Assay for Antagonists of Acetylcholine Muscarinic M1 Receptor: Measurement of IP-One Response (AID 944). Note: nearly all actives have a fitted effect of over 75% in size. Note: potency is the fitted concentration of half-maximal effect. A digest of the protocol: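 CHO cells stably expressing rat M1, pretreated 10 min with compound, then stimulated 30 min with carbachol at EC80 (200 nM) in LiCl-containing buffer pH 7.4; IP1 accumulation read by HTRF competition (665/620 nm).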
Muscarinic acetylcholine receptor M1 (Rattus norvegicus), sequence (P08482 whole entry, looked up): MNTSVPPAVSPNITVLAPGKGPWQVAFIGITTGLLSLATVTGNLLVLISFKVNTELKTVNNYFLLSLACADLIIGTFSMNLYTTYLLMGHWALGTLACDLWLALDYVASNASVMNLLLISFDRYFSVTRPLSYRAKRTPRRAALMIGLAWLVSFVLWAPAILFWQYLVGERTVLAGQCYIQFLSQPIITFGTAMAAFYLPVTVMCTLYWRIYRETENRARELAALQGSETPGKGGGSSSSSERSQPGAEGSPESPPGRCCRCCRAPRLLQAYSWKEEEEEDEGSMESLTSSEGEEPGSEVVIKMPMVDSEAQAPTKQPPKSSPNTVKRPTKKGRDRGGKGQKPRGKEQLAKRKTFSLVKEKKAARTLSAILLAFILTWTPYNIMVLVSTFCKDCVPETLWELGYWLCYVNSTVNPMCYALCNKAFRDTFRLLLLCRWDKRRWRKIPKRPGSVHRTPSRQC

Unmarked numbers belong to inactive results. Records with an inconclusive call do not appear. Activity calls are given as the source filed them. Unless noted, calls come from the whole dose curve; as a rule, active = well fitted curve in the direction sought with a large enough effect; inconclusive = small, poorly fitted or top-dose-only effect, or another doubt; inactive = no such curve, though single readings can be large; an effect the other way counts as inactive or inconclusive. Where only a bound is given, the exact number is not on record here.

Alpha-galactosidase A (Homo sapiens), sequence (P06280 whole entry, looked up): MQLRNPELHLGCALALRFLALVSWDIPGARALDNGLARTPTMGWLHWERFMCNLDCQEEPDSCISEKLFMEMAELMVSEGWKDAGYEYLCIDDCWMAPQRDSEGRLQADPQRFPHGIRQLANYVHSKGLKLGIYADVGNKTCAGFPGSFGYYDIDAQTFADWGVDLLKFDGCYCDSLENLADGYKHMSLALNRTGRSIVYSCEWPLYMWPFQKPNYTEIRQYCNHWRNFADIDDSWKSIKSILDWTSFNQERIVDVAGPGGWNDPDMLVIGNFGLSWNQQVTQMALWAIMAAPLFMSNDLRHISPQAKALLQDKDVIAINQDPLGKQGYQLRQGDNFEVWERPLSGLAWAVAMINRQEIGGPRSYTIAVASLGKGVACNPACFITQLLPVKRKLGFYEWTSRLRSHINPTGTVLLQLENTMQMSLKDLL
Cytochrome P450 1A2 (Homo sapiens), sequence (P05177 whole entry, looked up): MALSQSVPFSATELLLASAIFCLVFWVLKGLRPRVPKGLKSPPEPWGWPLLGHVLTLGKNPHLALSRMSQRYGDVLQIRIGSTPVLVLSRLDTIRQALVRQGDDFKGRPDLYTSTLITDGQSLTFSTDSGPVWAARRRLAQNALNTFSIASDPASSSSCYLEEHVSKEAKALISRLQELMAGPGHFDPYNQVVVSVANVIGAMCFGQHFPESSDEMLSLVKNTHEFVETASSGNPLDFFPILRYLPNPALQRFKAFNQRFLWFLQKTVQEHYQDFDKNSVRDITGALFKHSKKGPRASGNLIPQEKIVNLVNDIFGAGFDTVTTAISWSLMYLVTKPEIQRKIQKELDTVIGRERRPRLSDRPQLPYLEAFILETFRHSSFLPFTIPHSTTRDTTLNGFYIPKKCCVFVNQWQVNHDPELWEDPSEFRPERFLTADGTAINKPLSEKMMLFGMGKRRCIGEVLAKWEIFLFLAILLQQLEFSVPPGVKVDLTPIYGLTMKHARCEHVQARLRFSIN
Pyruvate kinase (Leishmania mexicana), sequence (Q27686 2-499 E452W): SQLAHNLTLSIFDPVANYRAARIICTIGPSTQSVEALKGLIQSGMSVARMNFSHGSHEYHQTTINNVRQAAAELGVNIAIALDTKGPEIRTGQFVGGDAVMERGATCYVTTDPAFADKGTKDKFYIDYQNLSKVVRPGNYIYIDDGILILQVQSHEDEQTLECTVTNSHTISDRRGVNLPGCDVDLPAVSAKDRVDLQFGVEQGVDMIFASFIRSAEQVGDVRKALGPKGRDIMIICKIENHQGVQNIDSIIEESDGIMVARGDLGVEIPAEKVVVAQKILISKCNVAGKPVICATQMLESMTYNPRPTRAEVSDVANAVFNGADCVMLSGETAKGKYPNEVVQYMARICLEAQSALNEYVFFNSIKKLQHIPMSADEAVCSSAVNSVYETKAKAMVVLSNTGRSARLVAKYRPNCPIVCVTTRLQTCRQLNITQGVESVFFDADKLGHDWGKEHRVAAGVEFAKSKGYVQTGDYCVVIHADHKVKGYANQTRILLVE
3',5'-cyclic-AMP phosphodiesterase 4B (Homo sapiens), sequence (Q07343 whole entry, looked up): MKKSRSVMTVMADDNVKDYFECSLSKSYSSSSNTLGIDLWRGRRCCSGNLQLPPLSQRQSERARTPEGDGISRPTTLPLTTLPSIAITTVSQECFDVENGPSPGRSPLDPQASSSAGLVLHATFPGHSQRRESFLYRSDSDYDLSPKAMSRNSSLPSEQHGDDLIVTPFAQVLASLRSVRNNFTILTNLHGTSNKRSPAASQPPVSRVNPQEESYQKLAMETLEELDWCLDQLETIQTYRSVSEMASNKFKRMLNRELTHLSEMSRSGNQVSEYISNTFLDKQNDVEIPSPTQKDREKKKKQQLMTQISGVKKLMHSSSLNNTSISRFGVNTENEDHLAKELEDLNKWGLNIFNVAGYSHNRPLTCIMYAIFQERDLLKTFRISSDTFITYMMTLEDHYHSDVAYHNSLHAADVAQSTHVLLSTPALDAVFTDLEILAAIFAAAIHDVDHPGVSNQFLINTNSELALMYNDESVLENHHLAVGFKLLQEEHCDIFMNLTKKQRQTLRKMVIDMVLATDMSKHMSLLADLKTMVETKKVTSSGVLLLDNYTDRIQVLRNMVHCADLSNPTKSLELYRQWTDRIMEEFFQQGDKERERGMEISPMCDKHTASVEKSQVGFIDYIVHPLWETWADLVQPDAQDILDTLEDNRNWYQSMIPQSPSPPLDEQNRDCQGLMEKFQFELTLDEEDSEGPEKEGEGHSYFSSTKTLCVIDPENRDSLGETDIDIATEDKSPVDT

Regarding `Oc1ccc2c3c1O[C@@H]1c4[nH]c5c(c4C[C@@]4(O)[C@@H](C2)N(CC2CC2)CC[C@]314)C[C@]1(O)[C@@H]2Cc3ccc(O)c4c3[C@@]1(CCN2CC1CC1)[C@H]5O4`, the activity change, negative = inhibition in test [1] was -1.65% [at 38 µM]; in [3] it was -8.04% [at 38 µM]. For the same molecule, the Potency result in test [2] and in test [9] was “inactive” in each case. Also, the activity, negative = inhibition in test [4] was -12.2% [at 38 µM]. Besides, the Potency in test [5] and in [6] was over 46 µM in each case. In addition, the molecule was classed as inactive in test [7], in test [8], in [10], in test [11], in test [12] and in test [13]. The call in test [14], in test [15] and in test [16] was inactive.
Take `CC(C)N[C@@H](C)Cc1ccc(I)cc1`: the activity change, negative = inhibition is 17.5% [at 38 µM] in test [1] and -29.8% [at 38 µM] in test [3]. Further, the Potency in test [2] is 10 µM (active); in test [5] it was over 46 µM; in test [6], over 46 µM; in test [18], 14.1 µM (active). In test [4], the activity, negative = inhibition is -4.05% [at 38 µM]. Besides, the Potency result in test [17] was “inactive”. The outcome in [7], in test [8], in [10], in [11], in [12] and in [13] was inactive. Besides, the molecule was called inactive in test [14], in test [15] and in test [16].
With `C[C@]12CC[C@@H]3[C@H](CCC4=CC(=O)CC[C@]43C)[C@]1(O)CC[C@@]2(O)C(=O)CO`, the activity change, negative = inhibition in test [1] is -0.316%; in test [2], 4.8% [at 2.29 µM]; in [3] it was 5.17%. Besides, the activity, negative = inhibition in test [4] was -1.84%. For the same molecule, the Potency is 0.822 µM (active) in test [5] and over 9.22 µM in test [6]. For the same molecule, in [7], the result was inactive.
Take `NC(=O)CN1C[C@@H](O)CC1=O`: the results for the activity change, negative = inhibition in test [1] and in [3] were 2.98% [at 38 µM] and 17.8% [at 38 µM], respectively. For the same molecule, the Potency entry in test [2], in [17] and in test [18] was “inactive” throughout. For the same molecule, the activity, negative = inhibition in test [4] is -8.38% [at 38 µM]. The Potency in [5] and in [6] was over 46 µM in each case. The call in [7], in test [8], in test [10], in test [11], in test [12] and in test [13] was inactive. Moreover, the result in [14], in test [15] and in test [16] was inactive.
For the molecule `O=C(O)[C@H]1CCN1`, the results for the activity change, negative = inhibition in test [1] and in test [3] were -3.07% [at 38 µM] and 0.684% [at 38 µM], respectively. The Potency entry in test [2], in test [17] and in [18] was “inactive” each time. Further, the activity, negative = inhibition in test [4] is 3.4% [at 38 µM]. Also, the Potency in [5] and in [6] was over 46 µM throughout. The molecule was classed as inactive in test [7], in [8], in test [10], in test [11], in test [12] and in test [13]. Besides, the molecule was called inactive in test [14], in [15] and in test [16].
`CCN(CC)c1ncnc2c1ncn2[C@@H]1O[C@@H](COP(=O)(O)OP(=O)(O)C(Br)(Br)P(=O)(O)O)[C@H](O)[C@@H]1O`: the activity change, negative = inhibition in test [1] was 6.32% [at 38 µM]; in test [3] it was 8.54% [at 38 µM]. Also, the Potency result in test [2] and in [18] was “inactive” in each case. Further, in test [4], the activity, negative = inhibition was -1.38% [at 38 µM]. Also, the Potency in test [5] and in [6] was over 46 µM throughout. The molecule was called inactive in [7], in test [8], in test [10], in test [11], in test [12] and in [13]. The call in [14], in [15] and in [16] was inactive.
